ChEMBL document CHEMBL4513216, “Probing the Open Global Health Chemical Diversity Library for Multistage-Active Starting Points for Next-Generation Antimalarials” (ACS Infect Dis, 2020)
Among all 69,000 compounds or so, about 8,600 (12%) showed an effect of 50% or more. The list comes from a sample in which strong results are over-represented; it also holds similar structures and randomly drawn compounds.

These compounds were tested on Plasmodium berghei (assay: Screen against P. berghei liver stage (PbLuc), transformed with Luciferase, at 10uM). Conditions: tested at 10 uM.
Type: functional, HepG2
`Cc1ccc2cnn(CCC(=O)Nc3nc(C)c(C)s3)c2c1` showed an INHIBITION of 30.8%.
`COC1CN(C(=O)C2CC2)CCC(=O)N(C)c2ccccc21` (stereo not given) showed an INHIBITION of 29%.
In the case of `Cc1csc2cc(C(=O)NC3CCCC3)cnc12`, the INHIBITION is reported as -76.5%.
Compound `CCc1ccc(C(C)NC(=O)CCc2nc(-c3nnc[nH]3)no2)cc1` (stereo not given) has an INHIBITION of 38.8%.
`O=C(Nc1ccccc1F)c1nn(C2CCS(=O)(=O)C2)c2c1CCCC2` (stereo not given) showed an INHIBITION of 85.5%.
With `COCC1c2c(cnn2C)CCN1C(=O)c1cscn1` (stereo not given) the INHIBITION was 56.6%.
Compound `CCn1cc(CN2CCCC(c3[nH]ncc3-c3ccc(F)cc3)C2)cn1` (stereo not given) has an INHIBITION of 9.52%.
Compound `Cc1nc(-c2cc(C(=O)N3CCCN(C)CC3)c3ccccn23)cn1C` has an INHIBITION of 21.7%.
Compound `Cn1ccc(C(=O)N2CCN(Cc3ccccc3F)CC2)cc1=O` has an INHIBITION of -57%.
For `Cn1cnc2cc(C(=O)NS(=O)(=O)c3ccc(F)cc3)ccc21`, the INHIBITION was 28.4%.
With `CN(Cc1nnc2n1CCC2)C(=O)c1ccc2c(c1)OCCO2` the INHIBITION was -2.53%.
`Cc1cc2c(=O)n(CC(=O)N3CCn4cccc4C3C(C)C)cnc2s1` (stereo not given) showed an INHIBITION of 3.4%.
In the case of `Cc1csc2nc3n(c(=O)c12)CCN(Cc1c[nH]cn1)CC3`, the INHIBITION is reported as 17.1%.
Compound `Cc1ccc(NC(=O)Cn2ncc(SCC(N)=O)c(Cl)c2=O)cc1` has an INHIBITION of 30.5%.
For `Cn1cc(C2CC(=O)NC23CCN(Cc2cccc(F)c2)CC3)cn1` (stereo not given), the INHIBITION was -1.36%.
With `OC(CN1CCN(Cc2ccc(F)c(F)c2)CC1)C1CC1` (stereo not given) the INHIBITION was -48.4%.
`CCC/C=C/c1ccc(CN2CCN(C)CC2)cn1` showed an INHIBITION of -13.2%.
`Cc1nn(C)c(Cl)c1C(=O)NCc1cccnc1N1CCOCC1` gave an INHIBITION of -13%.
`Cc1nc(NC(=O)OC(C)(C)C)sc1C(N)=O` showed an INHIBITION of -0.514%.
For `CC(=O)N1CC2(CCCCN2Cc2ccc(Cl)cc2)Cc2ccccc21` (stereo not given), the INHIBITION was 59%.
`CCn1cnnc1CNC(=O)NCC(C(C)C)N1CCC(C)CC1` (stereo not given) gave an INHIBITION of 37.1%.
`Cn1cc(CN2CCOC[C@H]2c2nc(C(C)(C)C)co2)c2ccccc21` was tested, and the INHIBITION was 10%.
Work on `CC(C)N(CC(N)=O)Cc1csc(-c2ncccn2)n1` yielded an INHIBITION of -16.8%.
Compound `COc1cc(C)c(NC(=O)NCCn2cccc2)cc1OC` has an INHIBITION of 52.2%.
With `Cc1ccc(CN2CCC3(C2)C(=O)N(CC(C)C)c2ccccc23)s1` (stereo not given) the INHIBITION was 65.1%.
Compound `Cc1ccc(O)c(CNc2cccc(OCCF)c2)n1` has an INHIBITION of 9.91%.
`O=C(CS(=O)(=O)Cc1cc(Cl)c2c(c1)OCCCO2)NCC1CC1` showed an INHIBITION of 60.5%.
`CC(C)(C)Cc1noc2ncc(C(=O)N3CCSCC3)cc12` gave an INHIBITION of 37.7%.
Compound `CS(=O)(=O)NC1CCCN(C(=O)NCc2ccccc2Cl)C1` (stereo not given) has an INHIBITION of 25.4%.
Work on `CC(=O)Nc1cccc2c1ccn2CC(=O)Nc1ncc[nH]1` yielded an INHIBITION of 25.8%.
Work on `CC(=O)N1CCCC1c1cccc(Cc2ccc(F)cc2)n1` (stereo not given) yielded an INHIBITION of 13.6%.
In the case of `CS(=O)(=O)CCNC(=O)c1cc2ccccc2nc1N1CCCC1`, the INHIBITION is reported as -1.37%.
For `CCOC(=O)CC1CCCCN1C(=O)c1cc(C)on1` (stereo not given), the INHIBITION was 17.5%.
With `CN1C(=O)CC(c2cnn(C)c2)C12CCN(C(=O)c1ccc[nH]1)CC2` (stereo not given) the INHIBITION was 37.8%.
`COc1ccc(C(=O)Nc2c(C(=O)N(C)C)nn(C)c2C)cc1` was tested, and the INHIBITION was 61.5%.
In the case of `CC(C)OCc1cccc(CNc2cnn(C)c(=O)c2Cl)c1`, the INHIBITION is reported as 85.2%.
`c1cc(CN2CCOCC3(CCNCC3)C2)ccn1` gave an INHIBITION of 63.7%.
`Cc1nc(CN2CCCC(CCc3ccccc3F)C2)c[nH]1` (stereo not given) gave an INHIBITION of 57.6%.
In the case of `CC[C@@H]1N(Cc2ccncc2)CCC[C@]12CCC(=O)N2CCOC`, the INHIBITION is reported as 25.3%.
Work on `Cn1ncc2c1C(COCC1CC1)CN(Cc1ccc(F)cc1)C2` (stereo not given) yielded an INHIBITION of -5.69%.
`Cc1cc(C)c(S(N)(=O)=O)cc1C(=O)NCCN1CCC(C)CC1` gave an INHIBITION of -7.83%.
`Cc1ccc(CN(C)C(C(=O)O)c2ccc3c(c2)OCO3)o1` (stereo not given) gave an INHIBITION of 8.51%.
`CC(NC(=O)N1CCSC(C)(C)C1)c1noc(-c2ccccc2)n1` (stereo not given) was tested, and the INHIBITION was 38.3%.
Work on `O=C(NCc1ccco1)[C@H]1CC[C@@H]2[C@@H](CCN2c2ncc(F)cn2)O1` yielded an INHIBITION of 38.1%.
Compound `Cc1ccsc1C(=O)N1CCc2ncc(CN(C)C)n2CC1` has an INHIBITION of 62.9%.
`CN(Cc1nc(N)c2ccccc2n1)CC1CCCN1c1cccnn1` (stereo not given) was tested, and the INHIBITION was 11.8%.
In the case of `O=C(c1ccc(F)cc1)N1CCC2(CCCN2CC2CC2)CC1`, the INHIBITION is reported as 26.6%.
`N#Cc1ccc(C(=O)N2CCCSCC2CN2CCCC2)cc1` (stereo not given) was tested, and the INHIBITION was 40.8%.
`O=C(COc1cccc(F)c1)N1CCCCC1c1ccn2ccnc2n1` (stereo not given) was tested, and the INHIBITION was 1.11%.
`Cc1ccc(CN2C[C@@H]3COC[C@@H](NS(C)(=O)=O)[C@@H]3C2)o1` was tested, and the INHIBITION was -6.02%.
Compound `CC(O)CN1CCC(CNCc2ccc(OC(F)(F)F)cc2)CC1` (stereo not given) has an INHIBITION of 44.7%.
For `CCCn1cc2nc(N3CCCC3)[nH]cc-2c1=O`, the INHIBITION was 44.9%.
In the case of `Cc1cc(NC(=O)NCC2COc3ccccc3C2)no1` (stereo not given), the INHIBITION is reported as 40%.
`Cn1ncc2c(NCC(=O)N3CCNCC3)nc(C(C)(C)C)nc21` was tested, and the INHIBITION was 16.8%.
`NC(=O)c1cc(CC2CCCN(Cc3cnccn3)CC2)ncn1` (stereo not given) showed an INHIBITION of -0.232%.
`Cn1c(CN2CCCc3cc(F)cc(F)c32)cc(=O)n(C)c1=O` was tested, and the INHIBITION was 12.8%.
`CCOCc1ccccc1NC(=O)NC1CCN(C2CCCC2)C1` (stereo not given) was tested, and the INHIBITION was 58.6%.
With `CNc1cc(-c2cc(OC)c(OC)c(OC)c2)ncn1` the INHIBITION was 27.8%.
With `O=C(CC1=CSC2=NCCN12)N1CCCC(CCc2cccc(F)c2)C1` (stereo not given) the INHIBITION was 68.5%.
`CN(CC1Cc2ccccc2CN1C)C(=O)CSc1ccccn1` (stereo not given) was tested, and the INHIBITION was -4.91%.
`Cc1nnc(NCC2(c3ccccc3)CCOCC2)c(C#N)c1C` showed an INHIBITION of 6.67%.
`Cc1[nH]ccc1C(=O)NCc1ncoc1C` gave an INHIBITION of -17.3%.
For `COCCOc1ncccc1C(=O)Nc1ccc(-n2cncn2)c(F)c1`, the INHIBITION was 13.1%.
With `CC(Cn1cccn1)NCc1nc(-c2ccccn2)no1` (stereo not given) the INHIBITION was -62.7%.
`COc1c(C2CCCN2C(=O)c2csc(C3CC3)n2)c(C)nn1C` (stereo not given) gave an INHIBITION of -21.5%.
For `CN(Cc1cccc(C(N)=O)c1)c1ncc(C(N)=O)cc1Cl`, the INHIBITION was 49.1%.
`c1cncc(CN2CC[C@H]3O[C@@H](COCC4CC4)CC[C@H]32)c1` was tested, and the INHIBITION was 44.9%.
In the case of `O=C(c1cc2c([nH]c1=O)CCC2)N1CCCCC1c1cccc(F)c1` (stereo not given), the INHIBITION is reported as 54.7%.
In the case of `CCn1ccnc1CN1CCN(CCOc2ccccc2OC)CC1`, the INHIBITION is reported as 27.1%.
With `COCCN(Cc1ccoc1)C(=O)c1c(F)cccc1F` the INHIBITION was -6.42%.
With `CCN(Cc1cc(F)ccc1Cl)C1CCS(=O)(=O)C1` (stereo not given) the INHIBITION was 12.1%.
With `COc1cc(C(C)NCc2cscn2)ccc1SC(F)F` (stereo not given) the INHIBITION was 27%.
With `Cc1cc(C(=O)N2CCN(c3nc4c(F)cccc4s3)CC2)no1` the INHIBITION was -18.5%.
In the case of `Cc1nnc(CN2CCC(c3nc4cc(Cl)ccc4o3)CC2)n1C`, the INHIBITION is reported as -0.275%.
`CN(C)CC(=O)N1CCC2(CC1)COCCN(Cc1ccncc1)C2` showed an INHIBITION of 61.4%.
